Screening data: PubChem, several laboratories
ATG4B inh – ATG4B protease inhibitors, primary screen, biochemical, fluorescence, uHTS. Cysteine protease ATG4B (Homo sapiens), Q9Y4P1. ATG4B cleavage of LC3-PLA2, NBD-HPC fluorescence, 1 h. inhibition, % at 8.33 µM. 340,000 tested, 0.51% active; in the data active = inhibition above about 40%
Target sequence (Q9Y4P1 whole entry, looked up): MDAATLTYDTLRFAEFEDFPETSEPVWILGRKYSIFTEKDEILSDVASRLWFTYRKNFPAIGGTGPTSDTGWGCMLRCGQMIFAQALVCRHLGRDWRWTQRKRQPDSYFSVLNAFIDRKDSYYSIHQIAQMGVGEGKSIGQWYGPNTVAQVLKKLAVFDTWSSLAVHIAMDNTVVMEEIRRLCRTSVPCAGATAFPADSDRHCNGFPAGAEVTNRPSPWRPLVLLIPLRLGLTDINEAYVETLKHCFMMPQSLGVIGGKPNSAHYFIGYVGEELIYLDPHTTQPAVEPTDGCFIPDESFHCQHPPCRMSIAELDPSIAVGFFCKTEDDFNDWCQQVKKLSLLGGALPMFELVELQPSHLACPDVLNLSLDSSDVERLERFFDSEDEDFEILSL
tim23-1 inh – growth inhibitors of tim23-1 mutant yeast, primary screen, luminescence, uHTS | S. cerevisiae tim23-1 growth, BacTiter-Glo luminescence, 24 h | inhibition, % at 20 µM | 330,000 tested, 1.3% active;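 active = growth inhibition of the mutant yeast at or above 50%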;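 note: temperature-sensitive mutant grown at 25 °C; plate controls were DMSO-treated mutant yeast for no effect and medium wells lacking yeast for full effect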
PfHsp90 yeast 2 – growth inhibition of PfHsp90-expressing yeast, primary screen, antimalarial PfHsp90 inhibitor project, S. cerevisiae, BacTiter-Glo luminescence, single point, set 2; BacTiter-Glo ATP, 48 h; yeast lacking PDR1 and PDR3 efflux regulators; inhibition, % at 9.4 µM; 310,000 tested, 0.32% active; AID 504621, 2011;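 active = every replicate shows inhibition above about 80%, whatever the replicate mean, limit read from the data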;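 note: 0% = DMSO neutral controls and 100% = 20 µM radicicol positive controls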
SKKanGAS inh – S. pyogenes SKKanGAS growth inhibitors in kanamycin, primary screen, streptokinase expression inhibitor project, SKKanGAS strain, BacTiter-Glo luminescence | inhibition, % at 7.5 µM | 300,000 tested, 1.3% active | AID 1662, 2009 | 6 h;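 active = mean replicate score, as percent of positive control median, at least 50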;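 note: strain carries kanamycin resistance gene driven by streptokinase promoter and grows in 40 µg/ml kanamycin; loss of luminescence reflects streptokinase promoter inhibition or plain growth inhibition; 0% = median of DMSO wells and 100% = positive control at its reference dose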
tim10-1 inh – growth inhibitors of tim10-1 mutant yeast, primary screen, luminescence, uHTS. S. cerevisiae tim10-1 ts strain growth, BacTiter-Glo, 24 h. inhibition, % at 20 µM. 330,000 tested, 2.2% active;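 active = inhibition of at least 40%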;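 note: mutant grown at 25 °C; 0% = DMSO wells with yeast and 100% = wells holding no yeast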
TIM10 inh – growth inhibitors of isogenic TIM10 control yeast, primary screen, counter-screen for tim10-1 yeast inhibitor project, luminescence, uHTS; S. cerevisiae TIM10 strain growth, BacTiter-Glo luminescence, 24 h; inhibition, % at 10 µM; 330,000 tested, 1.4% active;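 active = inhibition of 40% or more at the single tested concentration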;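 note: wild-type TIM10 isogenic control strain grown at permissive 25 °C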
tim10-1 conf – growth inhibitors of tim10-1 mutant yeast, confirmation, single concentration, luminescence, S. cerevisiae; shares compounds with tim10-1 inh; S. cerevisiae tim10-1 ts strain growth, BacTiter-Glo, 24 h; 7,400 tested, 56% active; inhibition, % at 20 µM;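 active = inhibition of yeast growth at or above a set limit in either of two repeat tests at 20 µM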;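 note: tim10-1 mutant grown at permissive 25 °C to find synthetic lethal compounds; 0% = DMSO yeast wells and 100% = medium wells without yeast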
TIM10 conf – growth inhibitors of wild-type TIM10 yeast, confirmation, counter-screen for tim10-1 synthetic lethality project, single concentration, luminescence, S. cerevisiae; S. cerevisiae tim10 strain growth, BacTiter-Glo luminescence, 24 h; inhibition, % at 10 µM; shares compounds with TIM10 inh; 4,600 tested, 63% active;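 active = inhibition of yeast growth at or above a set limit in either of two replicates at 10 µM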;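 note: this counterscreen used the strain with wild-type TIM10; 0% = yeast with DMSO and 100% = medium wells lacking yeast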
tim23-1 confirm – tim23-1 mutant yeast growth inhibitors, confirmation, luminescence, single concentration. shares compounds with tim23-1 inh. S. cerevisiae tim23-1 growth, BacTiter-Glo luminescence, 24 h. inhibition, % at 20 µM. 4,400 tested, 83% active;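 active = inhibition above about 39% in either of two replicate wells at 20 µM, limit read from the data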;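 note: temperature-sensitive tim23-1 mutant grown at 25 °C; 0% = DMSO wells with yeast and 100% = medium wells without yeast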
An asterisk follows results filed as active; x = not tested or not shown. The list is not random: actives were taken first. Their share in the collection is about 4.7%.

SMILES | ATG4B inh | tim23-1 inh | PfHsp90 yeast 2 | SKKanGAS inh | tim10-1 inh | TIM10 inh | tim10-1 conf | TIM10 conf | tim23-1 confirm
Cc1ccc(S/C=C\C(=O)c2ccccc2)cc1 | -3.5 | 57.6* | 6.0 | -1.7 | 49.2* | 43.8* | 46.0* | 55.1* | 62.0*
O=C(NC(=S)Nc1cccc(F)c1)c1cccc([N+](=O)[O-])c1 | -1.3 | 54.2* | -8.0 | -1.5 | 48.8* | 6.2 | 3.1 | x | 51.6*
CC1(C)CC(=O)c2cnc(N3CCc4ccccc4C3)nc2C1 | 10.1 | 70.7* | -17.5 | -3.9 | 54.9* | 16.3 | 53.0* | x | 52.4*
Cc1cc(O)c(-c2cc(O)c(C)cc2O)cc1O | 0.3 | 16.1 | -16.2 | 5.9 | 13.3 | 5.5 | x | x | x
Cc1oc(=O)c(NC(=O)c2ccccc2)cc1C(=O)c1ccccc1 | 30.1 | 56.6* | x | 6.1 | 62.3* | 53.4* | 61.0* | 55.1* | 59.6*
N/C(=N\OC(=O)Nc1ccccc1)c1ncc(C(F)(F)F)cc1Cl | -8.9 | 44.7 | -3.7 | 6.8 | 25.7 | 25.0 | x | x | x
O=C(/C=C/c1ccc(Cl)cc1Cl)n1cccn1 | -3.2 | 66.2* | 13.3 | 14.9 | 56.0* | 53.0* | 57.8* | -26.1 | 84.1*
COc1cccc(-c2sc3ccccc3c2-c2ccc(OCCN3CCCC3)cc2)c1 | 4.1 | 16.8 | 21.6 | x | 3.7 | -25.9 | x | x | x
O=C(CNC(=O)OCc1ccccc1)NC1(C(=O)O)CCCC1 | 1.5 | x | -5.2 | x | x | x | x | x | x
O=C(Sc1cccc2cccnc12)c1ccccc1Br | x | 88.8* | 16.5 | 67.1* | 55.6* | 53.2* | 72.0* | 73.8* | 67.3*
CC(C)(C)C(=O)Nc1ccc(C(=O)OC2CCCCC2)cc1 | -7.2 | 50.2* | -5.2 | -1.5 | 41.3* | 38.5 | 27.5 | x | 42.5*
O=S(=O)(c1ccc2nc(Nc3ccccc3)ccc2c1)N1CCCCC1 | 13.8 | 50.1* | -5.1 | -3.7 | 50.5* | 23.4 | 30.1 | x | 42.4*
O=c1c2ccccc2nc(-c2ccc(Cl)c(Cl)c2)n1O | 2.7 | 79.1* | -16.0 | 36.5 | 49.1* | 62.1* | 29.6* | 54.8* | 73.4*
Cc1cc2nc(/C=C/c3nc4cc(C)c(C)cc4[nH]3)[nH]c2cc1C | -6.2 | x | -11.2 | -0.2 | x | x | x | x | x
COc1ccc(/C=C\c2nc(=O)c3ccccc3o2)cc1 | 11.9 | 78.0* | 2.0 | -7.0 | 54.8* | 41.9* | 45.6* | 34.8* | 71.3*
CCC(=O)NC(c1cc(Cl)c2cccnc2c1O)C1CC1 (stereo not given) | 5.9 | 57.6* | 4.1 | x | 40.4* | 9.5 | 19.2 | x | 57.8*
COc1ccc2oc(=O)c(C(=O)N3CCN(c4ccc(F)cc4)CC3)cc2c1 | 3.2 | 19.1 | -27.4 | -2.2 | 18.0 | -9.8 | x | x | x
O=[N+]([O-])c1ccc(/C=N/NC(=S)Nc2ccccc2F)o1 | -2.3 | 54.7* | -8.5 | 13.5 | 55.5* | 42.9* | 47.2* | -5.8 | 58.5*
